This experiment is described as follows: p53 small molecule agonists, cell-based qHTS assay (AID 1963582). The method in brief:
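Compounds are pin-transferred in DMSO onto p53RE-bla cells and incubated 16 h at 37 C. The B/G FRET beta-lactamase substrate is then applied for 2 h at RT and fluorescence recorded.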
On the technique in general: Quantitative high-throughput screening tests each substance at several concentrations.

Each structure is given as a SMILES string. Records with an inconclusive call do not appear. Entries that show only a call come without a potency. Unmarked numbers belong to inactive results. Active and inactive are the calls of the source. The call rests on the fitted dose curve; in most records, active means well fitted activation curve with a large enough effect in the signal ratio in the repeat runs (not every such curve was filed as active); inconclusive means weak or mixed curves; inactive means flat fitted curve, though single readings scatter; the % refers to the signal ratio.
Potency means the concentration at half of the fitted maximal effect.

On to `O=C(O)CCC(=O)C(=O)O`, for which the Potency result was “inactive”. On the same count and under the same terms, with `CCCCCCCCOS(=O)(=O)O` the entry was “inactive”; with `C=CC/C=C/C/C=C/C/C=C/C`, “inactive”.

Take `CCCCCCCCCCCCCCBr`: the Potency entry was “inactive”. Same read-out and setting: with `CCO[Si](CC)(OCC)OCC` the entry was “inactive”; with `CC1(C)C(=O)N(CO)C(=O)N1CO`, “inactive”. Turning to `O=S(O)O`, the activation is 0.538% [at 13.5 µM].

As to `Nc1nc(-c2ccccc2)c(Br)c(=O)[nH]1`, the Potency entry is “inactive”. The same measure, in the same setting: the entry for `Cc1cccc(C)c1NC(=O)c1cc(S(N)(=O)=O)c(Cl)cc1O` is “inactive”. Still for that read-out and setting: with `CN1CC(=O)NC1=N` the entry was “inactive”; with `CC(CC(C)(C)C)CC(C)(C)CC(C)(C)C` (stereo unspecified), “inactive”. Still for that read-out and setting: the entry for `CCCCCCCCCCCCCCCCCC#N` is “inactive”; for `Cc1cscn1` it is “inactive”; for `CC(=O)c1ccc(Cl)c(Cl)c1Cl` it is “inactive”. For `CCOC(=O)NNc1ccc(N(CC)CC(C)O)nn1` (stereo unspecified), the Potency result is “inactive”. Same read-out and setting: the entry for `OCCN1C[C@H](O)[C@@H](O)[C@H](O)[C@H]1CO` is “inactive”.

On to `COc1ccccc1OC(=O)Oc1ccccc1OC`, for which the Potency entry is “inactive”. The same measure, in the same setting: with `O=c1cccccc1O` the entry was “inactive”. Same read-out and setting: the entry for `CC1(C)CC(O)CC(C)(C)N1` is “inactive”; for `OCCCc1cccnc1` it is “inactive”; for `C=CC(=O)OCCOCCOCC` it is “inactive”. Still for that read-out and setting: with `Cc1cccc(C(=O)O)c1[N+](=O)[O-]` the entry was “inactive”; with `CCCCC(CC)COC(=O)COc1ccc(Cl)cc1C` (stereo unspecified), “inactive”; with `OCCCCCCO`, 41.3 µM (active). On to `C1CCN(CN2CCCCC2)CC1`, for which the Potency entry was “inactive”. On the same count and under the same terms, the entry for `NS(=O)(=O)c1cc(C(=O)O)cc(N2CCCC2)c1Oc1ccccc1` is “inactive”; for `C=CCSSCCC` it is “inactive”. Same read-out and setting: the entry for `NC(=O)c1ccncc1` is “inactive”.

Consider `CCCCCCCCCCCC(=O)N(CC)CC`, for which the Potency entry was “inactive”. In the case of `CCCCCCCCN1CCCC1=O`, the Potency result is “inactive”.

As for `Cc1cnc(NS(=O)(=O)c2ccc(N)cc2)nc1`, the Potency result was “inactive”. With `COC(=O)C(C)O` (stereo unspecified), the Potency result is “inactive”. The same measure, in the same setting: with `O=C(O)c1cccc(Oc2ccccc2)c1` the entry was “inactive”.

As for `O=C(O)C1CCC1`, the Potency entry was “inactive”. On the same count and under the same terms, with `CCn1c2ccccc2c2cc([N+](=O)[O-])ccc21` the entry was “inactive”. For `O=c1[nH]c(=O)c2[nH]c(=O)[nH]c2[nH]1`, the activation was 1.49% [at 5.99 µM].
